Measurements as given in PubChem BioAssay (NCI).
This is part of a sample that, as a whole, favours compounds with a hit. Of some 83,000 tested, about 20% had one in any assay.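 Growth was measured after 48 h exposure to one concentration of compound in 96-well plates. Values under 10 count as active.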 The source made the active and inactive calls.

test system: NCI-H460 lung; test: NCI-60 one-dose screen, 48 h (100 = growth as untreated, 0 = no growth, -100 = all killed); settings: 10 µM unless noted

Row | Compound | growth
1 | O=S(=O)(NCCNc1nccc(-c2c(-c3cccc(O)c3)nc3occn23)n1)c1ccccc1 | 80.6% (inactive)
2 | NC(=NCCCOc1ccc(F)cc1)Nc1ccc(Cl)cc1 | 84.2% (inactive)
3 | C#Cc1cccc(NC(=O)c2cccc(NC(=O)CCl)c2)c1 | -60.8% [8.25 µM] (active)
4 | CCN1Cc2nc3sc(C)c(C)c3c(=O)n2C=C1C | 115% (inactive)
5 | O=C1Nc2cc(-c3cccc([N+](=O)[O-])c3)ccc2/C1=C/c1ccc[nH]1 | 47.6% (inactive)
6 | C[C@H]1[C@H](C)CC[C@]2(C(=O)NCC#CCN3CCN(C)CC3)CC[C@]3(C)C(=CC[C@@H]4[C@@]5(C)Cc6c([nH]c7ccccc67)C(C)(C)[C@@H]5CC[C@]43C)[C@H]12 | 3.53% (active)
7 | COc1cc(/C=C/c2cc(O)c(C(C)=O)c(O)c2)cc2c1O[C@]1(C)CC[C@@H](O)C(C)(C)[C@H]1C2 | 76.3% (inactive)
8 | N#CC1=C(N)Oc2c(cnn2-c2ccc([N+](=O)[O-])cc2[N+](=O)[O-])C1c1ccccc1 (stereo not drawn) | 103% (inactive)
9 | COc1ccc(C(=O)c2cc(C)c(OC)c(C)c2)c(OC)c1N(C(=O)CCl)C(=O)CCl | 1.32% (active)
10 | CCC(=O)Oc1ccc(/C(=C(\C)c2ccccc2)c2ccc(OCCN3CCCCC3)cc2)cc1 | 72% (inactive)
11 | Cc1ccc(NC(=O)c2cc(-c3nc4ccccc4s3)c(=O)n(NS(=O)(=O)c3ccc(Cl)cc3)c2N)cc1 | 105% (inactive)
12 | O=C1Nc2ccc(F)cc2/C1=C\c1c(-c2ccccc2)nc2ccccn12 | 81.5% (inactive)
13 | O=C(NO)c1ccc(-n2nc(-c3ccccc3)c3ccccc32)cc1 | 26.6% (inactive)
14 | O=C1Nc2ccccc2/C1=C\c1c(-c2ccc(F)cc2)nc2ccccn12 | 82.6% (inactive)
15 | Oc1cccc(CCc2ccc(Oc3cc(CCc4cccc(O)c4)cc(O)c3O)cc2)c1 | 66.4% (inactive)
16 | CCCCCCCC(=O)OCC/C=C/C1OC1C1OC(=O)/C=C\C=C\C(=O)N(C(C)=O)C(=O)/C=C(/C)CCC2OC2C1OC(=O)NC(C)=O (stereo not drawn) | 82.4% (inactive)
17 | Cc1ccc(NS(=O)(=O)c2ccc(-c3cnc(C4CC4)o3)cc2)cc1C(F)(F)F | 55.8% (inactive)
18 | CNC(=O)c1cncc(Cn2nc(C)c(NC(=O)c3ccc(COc4ccc(C(F)(F)F)cc4C)cc3)c2C)c1 | 62% (inactive)
19 | Cc1cc(C)c(S(=O)(=O)Oc2ccccc2[N+](=O)[O-])c(C)c1 | 8.64% (active)
20 | C=C1C(=O)O[C@H]2[C@H]1CC/C(CNC(=O)C(C)c1ccc(CC(C)C)cc1)=C\CC[C@@]1(C)O[C@@H]21 (stereo partly drawn) | 36.2% (inactive)
21 | NC(=S)N1N=C(c2ccccc2)CC1c1cn(-c2ccccc2)nc1-c1ccc(OCc2ccccc2)cc1 (stereo not drawn) | 106% (inactive)
22 | CN1CCN(C(=O)[C@]23CCC(C)(C)C[C@H]2C2=CC[C@@H]4[C@@]5(C)C/C(=C/c6cccnc6)C(=O)C(C)(C)[C@@H]5CC[C@@]4(C)[C@]2(C)CC3)CC1 | 31.9% (inactive)
23 | O=C1Nc2cc(-c3cccc(O)c3)ccc2/C1=C/c1ccc[nH]1 | 4.52% (active)
24 | COc1ccc(/C=C/c2nc(Nc3ccc(S(=O)(=O)NC(C)=O)cc3)c3ccccc3n2)cc1 | 64.7% (inactive)
25 | CCNC(=O)Oc1ccc(/C(=C(\C)c2ccccc2)c2ccc(OCCN3CCCCC3)cc2)cc1 | 49.3% (inactive)

test system: HOP-92 NSCLC; test: as above; settings: 10 µM unless noted

Row | Compound | growth
26 | Cc1nn(-c2ccccc2)c(Cl)c1/C=C/C(=O)c1ccc(F)cc1 | 88.1% (inactive)
27 | COc1cc2oc(-c3cccc(C(=O)Nc4ccc(Br)cc4)c3)cc(=O)c2c(OC)c1OC | 50.9% (inactive)
28 | CC1=C(C(=O)/C=C/c2c[nH]c3ccccc23)C(c2ccccc2)NC(=S)N1 (stereo not drawn) | 90.1% (inactive)
29 | CCCCCN1C=C/C(=C\C(=O)N(C)c2ccc(Oc3ccccc3)cc2)c2ccccc21 | 47.7% (inactive)
30 | Cn1cc(-c2nc(-c3c[nH]c4c(Cl)nccc34)cs2)c2cc(Br)ccc21 | 91.2% (inactive)
31 | COc1ccc(/C=C2\Oc3cc(OCCCN4CCCCC4)ccc3C2=O)cc1OC | 65.9% (inactive)
32 | Cc1cc2nc3c4cc(C=O)ccc4n(CCN(C)C)c3nc2cc1C | 27% (inactive)
33 | S=c1cc(S)c2cc(Br)ccc2[nH]1 | 88.5% (inactive)
34 | O=C(/C(=C\c1ccc([N+](=O)[O-])cc1)S(=O)Cc1ccc(Cl)cc1)c1ccc(Cl)cc1 (stereo not drawn) | 83.6% (inactive)
35 | COc1cc(CC(=O)c2ccc(O)c(OC)c2)ccc1O | 84.5% (inactive)
36 | O=C(NCCc1ccccc1)Nc1ccc2cc3ccc(NC(=O)NCCc4ccccc4)cc3nc2c1 | 68.1% (inactive)
37 | C=C(C)[C@@H]1CC[C@]2(C(=O)N3CCN(C)CC3)CC[C@]3(C)[C@H](CC[C@@H]4[C@@]5(C)C/C(=C/c6cccnc6)C(=O)C(C)(C)[C@@H]5CC[C@]43C)[C@@H]12 | 52.8% (inactive)
38 | COc1cc2nc(-c3ccc(Cl)cc3)cc(OCCCN3CCC(O)CC3)c2cc1OC | 38.1% (inactive)
39 | O=S(=O)(NCCNc1nccc(-c2c(-c3cccc(O)c3)nc3occn23)n1)c1ccccc1 | 80.9% (inactive)
40 | NC(=NCCCOc1ccc(F)cc1)Nc1ccc(Cl)cc1 | 60.7% (inactive)
41 | C#Cc1cccc(NC(=O)c2cccc(NC(=O)CCl)c2)c1 | -65.3% [8.25 µM] (active)
42 | CCN1Cc2nc3sc(C)c(C)c3c(=O)n2C=C1C | -14.7% (active)
43 | O=C1Nc2cc(-c3cccc([N+](=O)[O-])c3)ccc2/C1=C/c1ccc[nH]1 | 72.5% (inactive)
44 | C[C@H]1[C@H](C)CC[C@]2(C(=O)NCC#CCN3CCN(C)CC3)CC[C@]3(C)C(=CC[C@@H]4[C@@]5(C)Cc6c([nH]c7ccccc67)C(C)(C)[C@@H]5CC[C@]43C)[C@H]12 | 63.8% (inactive)

Row | Compound | growth
45 | COc1cc(/C=C/c2cc(O)c(C(C)=O)c(O)c2)cc2c1O[C@]1(C)CC[C@@H](O)C(C)(C)[C@H]1C2 | 95.5% (inactive)
46 | N#CC1=C(N)Oc2c(cnn2-c2ccc([N+](=O)[O-])cc2[N+](=O)[O-])C1c1ccccc1 (stereo not drawn) | 75.6% (inactive)
47 | COc1ccc(C(=O)c2cc(C)c(OC)c(C)c2)c(OC)c1N(C(=O)CCl)C(=O)CCl | 7.45% (active)
48 | CCC(=O)Oc1ccc(/C(=C(\C)c2ccccc2)c2ccc(OCCN3CCCCC3)cc2)cc1 | 86.5% (inactive)
49 | Cc1ccc(NC(=O)c2cc(-c3nc4ccccc4s3)c(=O)n(NS(=O)(=O)c3ccc(Cl)cc3)c2N)cc1 | 103% (inactive)
50 | O=C1Nc2ccc(F)cc2/C1=C\c1c(-c2ccccc2)nc2ccccn12 | 72.7% (inactive)
51 | O=C(NO)c1ccc(-n2nc(-c3ccccc3)c3ccccc32)cc1 | 62.9% (inactive)
52 | O=C1Nc2ccccc2/C1=C\c1c(-c2ccc(F)cc2)nc2ccccn12 | 79.3% (inactive)
53 | Oc1cccc(CCc2ccc(Oc3cc(CCc4cccc(O)c4)cc(O)c3O)cc2)c1 | 53.5% (inactive)
54 | CCCCCCCC(=O)OCC/C=C/C1OC1C1OC(=O)/C=C\C=C\C(=O)N(C(C)=O)C(=O)/C=C(/C)CCC2OC2C1OC(=O)NC(C)=O (stereo not drawn) | 53.3% (inactive)
55 | Cc1ccc(NS(=O)(=O)c2ccc(-c3cnc(C4CC4)o3)cc2)cc1C(F)(F)F | 83.3% (inactive)
56 | CNC(=O)c1cncc(Cn2nc(C)c(NC(=O)c3ccc(COc4ccc(C(F)(F)F)cc4C)cc3)c2C)c1 | 79.2% (inactive)
57 | Cc1cc(C)c(S(=O)(=O)Oc2ccccc2[N+](=O)[O-])c(C)c1 | 38.1% (inactive)
58 | C=C1C(=O)O[C@H]2[C@H]1CC/C(CNC(=O)C(C)c1ccc(CC(C)C)cc1)=C\CC[C@@]1(C)O[C@@H]21 (stereo partly drawn) | -19.1% (active)
59 | NC(=S)N1N=C(c2ccccc2)CC1c1cn(-c2ccccc2)nc1-c1ccc(OCc2ccccc2)cc1 (stereo not drawn) | 80% (inactive)
60 | CN1CCN(C(=O)[C@]23CCC(C)(C)C[C@H]2C2=CC[C@@H]4[C@@]5(C)C/C(=C/c6cccnc6)C(=O)C(C)(C)[C@@H]5CC[C@@]4(C)[C@]2(C)CC3)CC1 | 40.7% (inactive)
61 | O=C1Nc2cc(-c3cccc(O)c3)ccc2/C1=C/c1ccc[nH]1 | 30.9% (inactive)
62 | COc1ccc(/C=C/c2nc(Nc3ccc(S(=O)(=O)NC(C)=O)cc3)c3ccccc3n2)cc1 | 67.8% (inactive)
63 | CCNC(=O)Oc1ccc(/C(=C(\C)c2ccccc2)c2ccc(OCCN3CCCCC3)cc2)cc1 | 73.4% (inactive)
